Test results taken from PubChem BioAssay (NCI).
Compounds without any hit were thinned out: in the full panel of roughly 83,000, 20% have a hit.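 The test compound was applied at a single concentration to cells in 96-well plates for 48 hours, and percent growth was recorded.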 Values without a mark were called inactive. Active and inactive are the calls of the source. The calls were made as follows: active = growth percent below 10; inactive = the rest.

Assays:
Assay in all cases: NCI-60 one-dose screen, 48 h (100 = growth as untreated, 0 = no growth, -100 = all killed)
Settings in all cases: 10 µM unless noted
DU-145 prostate = system: DU-145 prostate
K-562 leukemia = system: K-562 leukemia
MALME-3M melanoma = system: MALME-3M melanoma
MDA-MB-231 breast = system: MDA-MB-231 breast
RXF 393 renal = system: RXF 393 renal
SF-268 CNS = system: SF-268 CNS
SF-295 CNS = system: SF-295 CNS
SF-539 CNS = system: SF-539 CNS
UACC-257 melanoma = system: UACC-257 melanoma
M14 melanoma = system: M14 melanoma

C=CCn1c(SCC(=O)Nc2ccc(C(=O)/C=C/c3ccc(Cl)cc3)cc2)nnc1-c1ccc(Cl)c(Cl)c1
growth (DU-145 prostate): 92.2%
growth (K-562 leukemia): 50.4%
growth (MALME-3M melanoma): 85.2%
growth (MDA-MB-231 breast): 85.2%
growth (RXF 393 renal): 75.1%
growth (SF-268 CNS): 80.4%
growth (SF-295 CNS): 93.9%
growth (SF-539 CNS): 87%
growth (UACC-257 melanoma): 93.9%
growth (M14 melanoma): 80.1%

NS(=O)(=O)Oc1cccc(-c2nc3sccn3c2-c2ccccc2)c1
growth (DU-145 prostate): 89.9%
growth (K-562 leukemia): 16.7%
growth (MALME-3M melanoma): 41.3%
growth (MDA-MB-231 breast): 60.3%
growth (RXF 393 renal): 50%
growth (SF-268 CNS): 70.1%
growth (SF-295 CNS): 28.8%
growth (SF-539 CNS): 31.9%
growth (UACC-257 melanoma): 74.4%
growth (M14 melanoma): 20.4%

Cc1nn(-c2ccccc2)c(Oc2ccccc2)c1/C=N/NC(=O)Cn1c(=O)sc2ccccc21
growth (DU-145 prostate): 76.1%
growth (K-562 leukemia): 25.2%
growth (MALME-3M melanoma): 52.7%
growth (MDA-MB-231 breast): 53.6%
growth (RXF 393 renal): 70.6%
growth (SF-268 CNS): 55%
growth (SF-295 CNS): 45.3%
growth (SF-539 CNS): 71.4%
growth (UACC-257 melanoma): 66.1%
growth (M14 melanoma): 56.2%

O=C1c2cccnc2C(=O)c2c1c(C(=O)OCCCN1CCOCC1)c1ccccn21
growth (DU-145 prostate): -84.2% (active)
growth (K-562 leukemia): -20.2% (active)
growth (MALME-3M melanoma): -53.9% (active)
growth (MDA-MB-231 breast): 14.1%
growth (RXF 393 renal): 3.94% (active)
growth (SF-268 CNS): 5.83% (active)
growth (SF-295 CNS): -4.43% (active)
growth (SF-539 CNS): -43.2% (active)
growth (UACC-257 melanoma): -85.6% (active)
growth (M14 melanoma): -81.2% (active)

COc1cc(C)cc(-c2c(-c3cc(N4CC(O)C4)nc(-c4cccnc4)n3)cnn2C)c1
growth (DU-145 prostate): 89.5%
growth (K-562 leukemia): 80.1%
growth (MALME-3M melanoma): 104%
growth (MDA-MB-231 breast): 55%
growth (RXF 393 renal): 77.9%
growth (SF-268 CNS): 98.5%
growth (SF-295 CNS): 92.8%
growth (SF-539 CNS): 94.3%
growth (UACC-257 melanoma): 109%
growth (M14 melanoma): 90.6%

COc1ccc(-c2nc(SCCC(C)C)nc(N/N=C(/C)c3ccc(N)cc3)c2C#N)cc1
growth (DU-145 prostate): 97.1%
growth (K-562 leukemia): 94.3%
growth (MALME-3M melanoma): 104%
growth (MDA-MB-231 breast): 82.3%
growth (RXF 393 renal): 86.2%
growth (SF-268 CNS): 92%
growth (SF-295 CNS): 102%
growth (SF-539 CNS): 87.9%
growth (UACC-257 melanoma): 102%
growth (M14 melanoma): 111%

Oc1ccc(Cc2ccc(O)c3ncccc23)c2cccnc12
growth (DU-145 prostate): 23.5%
growth (K-562 leukemia): 9.66% (active)
growth (MALME-3M melanoma): -14.1% (active)
growth (MDA-MB-231 breast): 5.46% (active)
growth (RXF 393 renal): 9.57% (active)
growth (SF-268 CNS): 27.5%
growth (SF-295 CNS): -20.5% (active)
growth (SF-539 CNS): 14.1%
growth (UACC-257 melanoma): -8.29% (active)
growth (M14 melanoma): 17%

CSc1nn2c(-c3cc4cc(Br)ccc4oc3=O)ccnc2c1C#N
growth (DU-145 prostate): 110%
growth (K-562 leukemia): 104%
growth (MALME-3M melanoma): 120%
growth (MDA-MB-231 breast): 105%
growth (RXF 393 renal): 109%
growth (SF-268 CNS): 103%
growth (SF-295 CNS): 103%
growth (SF-539 CNS): 106%
growth (UACC-257 melanoma): 106%
growth (M14 melanoma): 104%

Nc1nc(N)c2c(n1)NC(c1cccc(Nc3ccnc4cc(C(F)(F)F)ccc34)c1)CC(c1ccc(Cl)cc1)=N2 (stereo not given)
growth (DU-145 prostate): 69.5%
growth (K-562 leukemia): 10.5%
growth (MALME-3M melanoma): 50.8%
growth (MDA-MB-231 breast): 54.4%
growth (RXF 393 renal): 37.6%
growth (SF-268 CNS): 55.2%
growth (SF-295 CNS): 48.4%
growth (SF-539 CNS): 80.8%
growth (UACC-257 melanoma): 87.3%
growth (M14 melanoma): 29.7%

COc1cc2c(c(OC)c1OC)CCC(c1cccc(C(=O)Nc3ccccc3Br)c1)O2 (stereo not given)
growth (DU-145 prostate): 86.7%
growth (K-562 leukemia): 71.5%
growth (MALME-3M melanoma): 89.6%
growth (MDA-MB-231 breast): 83.3%
growth (RXF 393 renal): 91.8%
growth (SF-268 CNS): 87.1%
growth (SF-295 CNS): 94.9%
growth (SF-539 CNS): 83.1%
growth (UACC-257 melanoma): 90.7%
growth (M14 melanoma): 67.4%

CC(=O)OCCOc1cc(Cl)c(Cl)cc1Cl
growth (DU-145 prostate): 105%
growth (K-562 leukemia): 102%
growth (MALME-3M melanoma): 114%
growth (MDA-MB-231 breast): 94.3%
growth (RXF 393 renal): 102%
growth (SF-268 CNS): 99.4%
growth (SF-295 CNS): 95%
growth (SF-539 CNS): 107%
growth (UACC-257 melanoma): 102%
growth (M14 melanoma): 103%

C=CC(=O)NCc1cccc(Nc2ncc(Br)c(NCCCNC(=O)C3CCC3)n2)c1
growth (DU-145 prostate): 9.47% (active)
growth (K-562 leukemia): 9.33% (active)
growth (MALME-3M melanoma): -23.2% (active)
growth (MDA-MB-231 breast): -26% (active)
growth (RXF 393 renal): -74.6% (active)
growth (SF-268 CNS): -29.4% (active)
growth (SF-295 CNS): 2.75% (active)
growth (SF-539 CNS): -68% (active)
growth (UACC-257 melanoma): 0.107% (active)
growth (M14 melanoma): -31% (active)

CCC(=C(c1ccc(OCCN(CC)CC)cc1)c1ccc(OCCN(CC)CC)cc1)c1ccc(Cl)cc1
growth (DU-145 prostate): -19.7% (active)
growth (K-562 leukemia): 0.499% (active)
growth (MALME-3M melanoma): -81.4% (active)
growth (MDA-MB-231 breast): -81.7% (active)
growth (RXF 393 renal): -54.3% (active)
growth (SF-268 CNS): -4.01% (active)
growth (SF-295 CNS): -68.5% (active)
growth (SF-539 CNS): -90.3% (active)
growth (UACC-257 melanoma): -65% (active)
growth (M14 melanoma): -79% (active)

CCCCC#Cc1c(I)n(C2OC(CO[Si](C)(C)C(C)(C)C)C3OC(C)(C)OC32)c(=O)[nH]c1=O (stereo not given)
growth (DU-145 prostate): 74.1%
growth (K-562 leukemia): 36.3%
growth (MALME-3M melanoma): 60.6%
growth (MDA-MB-231 breast): 79%
growth (RXF 393 renal): -56.4% (active)
growth (SF-268 CNS): 98.4%
growth (SF-295 CNS): 113%
growth (SF-539 CNS): 88.1%
growth (UACC-257 melanoma): 55.1%
growth (M14 melanoma): 76%
